HCV inh: inhibitors of hepatitis C virus infection; Potency, µM (doses to about 41.8 µM), inactives show at the top dose activity change, negative = inhibition, actives largely listed as inhibitors; 340,000 compounds, 3.4% hits; Huh7.5.1 HCVcc-Cre infection, luciferase reporter, 44 h; note: potency is the fitted concentration of half-maximal effect; % is set by controls: 0 for no effect and ±100 for the full control effect
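Infectious HCV cell culture screen: compound-treated cells (1,000/well, pre-plated 4 h) are infected with HCVcc-Cre at roughly 0.5 moi and grown 44 h. Infection is quantified by luciferase signal after 15 min substrate incubation at room temperature.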
HCMV inh: blocks human cytomegalovirus replication; HFF cells, HCMV-luciferase reporter, 72 h; stronger effect = lower value; activity change, negative = inhibition, % at 57.5 µM; 410,000 compounds, 4.5% hits; AID 1259415; in the data active = activity change below about -60%; inconclusive = no clear call, values can overlap the other calls; inactive = above about -39%; note: % is set by controls: 0 for no effect and ±100 for the full control effect
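HFF cells seeded 16 h at 37C, treated with compounds, infected with luciferase-reporter HCMV at MOI 1 PFU/cell; luciferase read at 72 h post infection, normalized to buffer-only and Salinomycin controls.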
Shiga toxin inh: inhibitors of Shiga toxin in Vero cells. Vero cells, Shiga toxin protein synthesis inhibition reporter. inhibition, % at 38.7 µM. 290,000 compounds, 9.2% hits; in the data active = inhibition mostly above about 28%, no sharp cut-off; inactive = mostly below about 43%; note: 0% is about no effect
Cycloheximide cs: affects cycloheximide protein synthesis inhibition readout, counter-screen; cell reporter, cycloheximide protein synthesis inhibition counterscreen; max response, %; AID 2314; 300,000 compounds, 12% hits; in the data active = max response mostly above about 13%, no sharp cut-off; inactive = mostly below about 14%; note: read at 38.3 µM for the half of the compounds with a filed dose; 0% is about no effect
Pf growth 48h: inhibits P. falciparum growth in the first generation, 48 h; P. falciparum luciferase growth in erythrocytes, 48 h; Potency, µM (doses to about 28.7 µM), for inactives: at the highest dose activity change, negative = inhibition, hits mostly inhibitors; 310,000 compounds, 5.9% hits; AID 504832; note: potency is the fitted concentration of half-maximal effect; % is set by controls: 0 for no effect and ±100 for the full control effect
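Parasite viability was followed by luminescence of a genomically integrated firefly luciferase. Cultures held 0.1% parasitemia at 2% hematocrit (final), incubated under 5% CO2 at 37 C.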
Pf growth 96h: P. falciparum growth inhibition at 96 hour, primary screen for plastid delayed-death inhibitors. P. falciparum luciferase reporter growth, 96 h. Potency, µM (titrated, usually from 28.7 µM), without a hit: top-dose activity change, negative = inhibition, most hits filed as inhibitors. AID 504834. 320,000 compounds, 6.9% hits; note: potency is the fitted concentration of half-maximal effect; % is set by controls: 0 for no effect and ±100 for the full control effect
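Readout is luminescence from an integrated firefly luciferase in P. falciparum. Red cells, 2% hematocrit and 0.05% parasitemia final, were cultured with compound through two parasite generations (96 hours) at 37 C, 5% CO2.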
* hit, by the source's call; ? = inconclusive; · = not tested or not shown; [ ] = another dose, or the depositor's remark. Hits are enriched below; roughly 21% of the tested compounds scored in any of these assays. Unless noted, calls come from the whole dose curve; as a rule, active = well fitted inhibition curve with a large enough effect; inconclusive = small, poorly fitted or top-dose-only effect, or another doubt; inactive = no such curve, though single readings can be large or run the other way.

SMILES | HCV inh | HCMV inh | Shiga toxin inh | Cycloheximide cs | Pf growth 48h | Pf growth 96h
COC(=O)c1cc(Cl)c(NC(=O)c2ccc(F)cc2)cc1OC | 16% | -14 | -5 | 2 | 21% | 9.3µM*
CC(C)(C)C(=O)CSc1nc2ncc(Br)cc2[nH]1 | 1% | -7 | 4 | 36* | ? | -5%
COc1ccc(C(=O)c2cn(CC(=O)Nc3ccc4c(c3)OCCO4)c3ccc(OC)cc3c2=O)cc1 | · | -13 | · | · | · | ·
O=C(/C=C/c1ccc(O)cc1)c1c(O)cc(O)cc1O | 11% | 18 | -7 | -2 | 31% | 17%
CCN(CC(=O)Nc1ccc(NC(C)=O)cc1)C(=O)c1cc([N+](=O)[O-])ccc1Sc1ccc(Cl)cc1 | -19% | 74 | · | · | · | ·
COc1ccc(-c2coc3c(C(=O)NCCc4ccccc4)cccc23)c(C)c1 | · | -27 | · | · | · | ·
CCN(Cc1ccccc1)S(=O)(=O)c1csc(C(N)=O)c1 | 6% | ? | -5 | -1 | 20% | 0%
O=S(=O)(Nc1ccc(-c2cn3c(n2)SCC3)cc1)c1ccccc1F | -15% | 17 | 11 | 16 | 1% | ?
Cc1ccccc1NC(=O)Cc1c(O)c2ccccc2[nH]c1=O | 11% | 11 | -4 | -3 | 11% | 32%
Cc1ccc2nc(COc3ccccc3NC(=O)c3ccccc3F)cc(=O)n2c1 | · | 15 | · | · | · | ·
COc1cccc(CNC(=O)C23CN(Cc4ccccc4)CC2C(c2ccc([N+](=O)[O-])cc2)=NO3)c1 (stereo not drawn) | ? | -9 | -13 | -2 | ? | 15µM*
Cc1cc(NC(=O)CSc2nc3cc(C(=O)NCCCOC(C)C)ccc3c(=O)n2Cc2ccco2)no1 | 7.1µM* | -84* | 37 | 3 | ? | ?
CC(/C=C/c1cccc([N+](=O)[O-])c1)=N/NC(=O)c1cccnc1 | 13% | -62* | 36 | 14 | -4% | ?
CCCCN(CC)C(=S)Nc1ccc2nc(N3CCN(C)CC3)cc(C)c2c1 | ? | -72* | 28 | 28* | ? | 9%
Cc1cc(C)n(-c2nnc(NCc3ccc(Cl)cc3)nn2)n1 | -9% | 51 | 16 | 12 | ? | 2.1µM*
COc1ccc(/C=N/n2c(C)nc3c([nH]c4ccccc43)c2=O)cc1CN1CCCC(C)(C)C1 | -4% | -28 | 21 | -1 | 12µM* | 5.2µM*
Oc1ccccc1-c1nc(N2CCCC2)c2ccccc2n1 | ? | 19 | -16 | -4 | · | 4.1µM*
Cc1cc(NS(=O)(=O)c2ccc3nc(-c4ccccc4)[nH]c3c2)ccc1Br | · | -21 | · | · | · | ·
Cc1ccc(-c2cc(C(=O)Nc3nccs3)c3ccccc3n2)c(C)c1 | 10µM* | -87* | 3 | 9 | ? | 1.3µM*
Nc1nnnn1/N=C/C(Br)=C/c1ccccc1 | 10µM* | 9 | 176* | 68* | ? | -9%
O=C(NCC1COc2ccccc2O1)c1cccs1 (stereo not drawn) | 10% | 66 | 72* | 40* | 51% | 43%
COc1ccc(-c2csc(C(O)c3ccc(OC)cc3)n2)cc1 (stereo not drawn) | · | -72* | · | · | · | ·
COc1ccc2cc(C(=O)c3ccccc3)c(=O)oc2c1 | 4% | 51 | 94* | 45* | 74% | 128%
CCn1c(/C=N/n2cnnc2)nc2ccccc21 | 13% | 78 | 20 | -2 | · | 3%
O=C(/C=C/c1ccccc1)NC(=S)NNC(=O)c1cnccn1 | ? | -98* | 20 | 1 | -12% | 0%
SMILES | HCV inh | HCMV inh | Shiga toxin inh | Cycloheximide cs | Pf growth 48h | Pf growth 96h
CCOC(=O)c1c(C)[nH]c(C)c1S(=O)(=O)NCC(=O)Nc1ccc(C)c(N(C)C)c1 | · | 0 | · | · | · | ·
N#Cc1cc2c(=O)n3ccccc3nc2n(-c2nnc(SCc3ccc(F)cc3)s2)c1=O | · | 1 | · | · | · | ·
O=C(CSc1nc2ccccc2[nH]1)Nc1ccc(F)c(F)c1 | -22% | 7 | -11 | -2 | -2% | 10%
Cc1onc(-c2ccccc2)c1C(=O)OCC(=O)Nc1ccc(Cl)cc1 | 10µM* | 6 | · | · | ? | -6%
CN1CCN(c2c(F)cc3c(=O)c(C(=O)O)cn4c3c2SCC4)CC1 | 9% | 2 | -5 | -3 | ? | 5.2µM*
COc1ccc(NC(=O)C2CCC(CNS(=O)(=O)c3csc(C(N)=O)c3)CC2)cc1 (stereo not drawn) | · | -12 | · | · | · | ·
Cc1ccc(OCCNCc2ccccc2)c(C)c1 | -18% | -8 | 8 | 8 | 0% | ?
CC(=O)Nc1ccc(C2=NN(CC#N)C(=O)SC2)cc1 | -13% | 73 | -23 | -3 | 35% | 54%
Cc1ccc(C)c(-c2csc(NC(=O)c3cnccn3)n2)c1 | -2% | -5 | 31 | 10 | ? | 12µM*
CN(C)CCn1c2c(c(SCC(=O)NCc3ccccc3)nc1=O)CCCC2 | 28% | -14 | · | · | ? | 4%
COc1cc(/C=C(\C#N)c2nc3ccc(C)cc3[nH]2)c([N+](=O)[O-])cc1OC | ? | -27 | 8 | -1 | ? | ?
CN1CCC2(CC1)NC(=O)c1ccccc1N2 | 13% | 15 | 1 | 4 | -1% | 96%
COc1ccc(C(CNC(=O)c2ccc(NS(=O)(=O)c3ccc(F)c(C)c3)cc2)N2CCOCC2)cc1 (stereo not drawn) | 11% | -17 | · | · | 10µM* | 0%
Cc1oc2ccccc2c1CC(=O)NCCCN(C)C | -13% | -64* | -7 | -2 | 2.1µM* | 5%
CCn1nc(C)cc1C(=O)NC1CCCc2c1cnn2-c1ccc(C)c(C)c1 (stereo not drawn) | ? | -86* | -26 | 4 | ? | 15µM*
CCCn1c(=O)[nH]c2nc(-c3ccc(S(=O)(=O)O)cc3)[nH]c2c1=O | · | · | -2 | -6 | · | ·
CCN(c1ccc(NC(=O)COC(=O)C2CCN(c3ccc(C(F)(F)F)cn3)CC2)cc1)C(C)C | 3% | 3 | · | · | · | ·
Cc1ccn2c(=O)c(C(=O)NCCc3ccccc3)c(O)nc2c1 | · | 7 | · | · | · | ·
Cc1nnc(SCC(=O)Nc2ccc3c(c2)OCCO3)n1CC1CCCO1 (stereo not drawn) | 8% | 6 | 30* | 7.4* | 13% | 28%
COc1ccccc1C(=O)Nc1ccc(Br)c2cccnc12 | -27% | -23 | 9 | -2 | -4% | ?
CCC(C)(C)n1nnnc1C(c1ccc(OC)c(OC)c1)N1CCN(c2cccc(OC)c2)CC1 (stereo not drawn) | 8% | ? | -7 | -2 | 7.4µM* | 41%
CN1CCN(Cc2ccc(OCc3ccccc3)cc2)CC1 | 5.6µM* | -10 | 94* | 27* | 123% | ?
CC(c1ccon1)N(C)C(=O)CCc1nnc(C2(c3ccc(Cl)cc3)CCC2)o1 (stereo not drawn) | 4% | -4 | 48* | 21* | -8% | -14%
CC(=O)C(C(C)=O)C(c1ccccc1)c1nc2ccccc2[nH]c1=O (stereo not drawn) | 12% | 8 | 5 | 8 | 10% | 19%
Cc1cccc(N2C(=O)CC(SC(=Nc3ccccc3)Nc3ccccc3)C2=O)c1 (stereo not drawn) | ? | -3 | -8 | 0 | ? | ?
Cc1ccc2nc(N3CCC(C(=O)N4CCC5(CC4)OCCO5)CC3)sc2c1 | ? | 2 | 79* | 40* | 36% | 13%
CN(C)S(=O)(=O)c1cccc(COC(=O)c2cc([N+](=O)[O-])ccc2N2CCOCC2)c1 | 13µM* | -20 | · | · | 13µM* | 10µM*
